STAT3 blocker: IL-6 driven STAT3 reporter inhibitors, primary screen, U3A cells, luciferase, luminescence, MLSCN library | IL-6 STAT3-luciferase reporter; host cell line lacks STAT1 | inhibition, % at 5.5 µM | 190,000 tested, 0.89% active | AID 862, 2007;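 active means inhibition above the mean inhibition across all screened compounds plus 3 SD, cut at about 44% in these data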;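 further: 0% = DMSO only wells and 100% = 100 µM nifuroxazide control wells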
TRAIL sens C8: viability loss with TRAIL in NB7+C8 cells, primary screen, TRAIL sensitizer project, cell-based, ATPlite luminescence; inhibition (viability loss, TRAIL sensitization), % at 10 µM; 360,000 tested, 1% active; AID 624354, 2012;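 active means compounds causing at least 50% loss of cell viability in the single-dose screen, relative to plate controls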
HSP90 refold inh: HSP90 inhibitors, primary screen, cell lysate, luminescence. 290,000 tested, 0.91% active. Rabbit reticulocyte lysate, luciferase refolding luminescence, 3 h. inhibition, % at 5.6 µM. Heat shock protein HSP 90 (rabbit reticulocyte lysate; luciferase refolding);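 active means inhibition above the screen-wide mean plus 3 SD, computed separately per campaign, cut at about 16% in these data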;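 further: 0% = DMSO wells and 100% = 60 µM geldanamycin wells; inhibitors lower the luminescence because luciferase stays unfolded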
PPC-1+TRAIL kill: compounds killing PPC-1 cancer cells with TRAIL present, primary screen, TRAIL potentiator project, ATPLite luminescence, uHTS. PPC-1 cells + TRAIL, ATPLite viability luminescence. cell killing (% activity), % at 4 µM or 5 µM. 220,000 tested, 0.41% active. AID 1443, 2008;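 active means cell killing above 50% in the first pass at 4 µM, then a duplicate retest at 5 µM averaging 50% or more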;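 further: plate controls were cells with TRAIL plus DMSO for no effect and medium-only wells lacking cells for full effect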
HSF1 inh: HSF1 inhibitors in luciferase reporter cells, primary screen, cell-based, NIH3T3, luminescence | NIH3T3-HGL HSE-luciferase, MG132-induced, luminescence 8 h; active compounds read low | activity change, negative = inhibition, % at 7.5 µM (by protocol) | 300,000 tested, 0.77% active | AID 2098, 2009;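 active means more than half of replicate wells show activity change below -50%, luminescence cut by over half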;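 further: luciferase reports HSF-1 transcriptional activity via heat shock element; 0% = median of DMSO wells and -100% = zero luminescence signal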
STAT1 inh: STAT1 signaling inhibitors, primary screen, cell-based, HTS, luciferase reporter | inhibition, % at 5.5 µM | 200,000 tested, 0.35% active | NIH 3T3 STAT1-luciferase reporter, IFN-gamma, luminescence;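 active means inhibition above a set limit, the mean inhibition across all tested compounds plus 3 SD, cut at about 34% in these data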;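 further: 0% = IFN-gamma with DMSO and 100% = IFN-gamma with 300 µM nifuroxazide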
HSP90 confirm: HSP90 inhibitors, confirmation, cell lysate, luminescence | inhibition, % at 5.9 µM | rabbit reticulocyte lysate, luciferase refolding luminescence, 3 h | 2,300 tested, 64% active | AID 1846, 2009 | shares compounds with HSP90 refold inh; in the data active means inhibition above about 18%;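 further: 0% = vehicle wells and 100% = reference inhibitor wells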
FLuc counter: firefly luciferase inhibitors, HSP90 counter-screen, confirmation, artefact control for HSP90 inhibitor project, biochemical, luminescence, triplicate; shares compounds with HSP90 refold inh; purified native firefly luciferase; inhibition, % at 5.9 µM; 2,300 tested, 48% active;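 active means inhibition above the mean inhibition of all tested sample wells plus 3 SD, cut at about 10% in these data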;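 further: 0% = DMSO with luciferase and 100% = wells lacking luciferase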
Target sequence (P08659 whole entry, looked up): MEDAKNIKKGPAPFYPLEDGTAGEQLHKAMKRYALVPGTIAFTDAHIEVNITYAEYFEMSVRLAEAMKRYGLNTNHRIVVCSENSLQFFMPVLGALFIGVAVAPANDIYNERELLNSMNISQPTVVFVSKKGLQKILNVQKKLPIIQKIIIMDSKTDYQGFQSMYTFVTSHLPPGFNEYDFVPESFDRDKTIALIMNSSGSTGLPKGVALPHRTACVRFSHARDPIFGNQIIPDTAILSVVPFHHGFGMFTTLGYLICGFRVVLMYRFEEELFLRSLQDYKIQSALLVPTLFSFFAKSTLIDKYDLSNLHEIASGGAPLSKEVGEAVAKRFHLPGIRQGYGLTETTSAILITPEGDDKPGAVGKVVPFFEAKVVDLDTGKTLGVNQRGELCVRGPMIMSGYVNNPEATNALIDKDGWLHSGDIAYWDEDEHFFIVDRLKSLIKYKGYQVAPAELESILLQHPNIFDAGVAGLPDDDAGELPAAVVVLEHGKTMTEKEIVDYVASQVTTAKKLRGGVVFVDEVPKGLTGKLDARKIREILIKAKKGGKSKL
The depositor's hits bear a star; ? = inconclusive; . = no result shown. The list is not random: actives were taken first. Their share in the collection is about 2.4%.

SMILES	STAT3 blocker	TRAIL sens C8	HSP90 refold inh	PPC-1+TRAIL kill	HSF1 inh	STAT1 inh	HSP90 confirm	FLuc counter
CC(C)CCn1cnc2c(oc3nc4c(cc32)CCCC4)c1=O	.	28	19*	10	13	.	51*	35*
CC1CN(C(=O)COC(=O)c2cc(=O)[nH]c3ccccc23)CC(C)O1 (stereo not given)	.	0	.	.	.	.	.	.
COc1ccccc1Nc1nn2c(=O)c3ccc(C(=O)NCc4cccnc4)cc3nc2s1	.	3	20*	.	-4	.	38*	-2
COCCCN=C1NN=C(c2cc(C)n(-c3ccccc3F)c2C)CS1	52*	53*	18*	41	-42	45*	70*	64*
COc1ccc(NC(=O)N2CCCC(c3nc(-c4ccc(C(C)C)cc4)no3)C2)cc1 (stereo not given)	9	21	65*	0	-39	-25	1	-13
COc1cccc(C(N)c2nc(-c3csc4ccccc34)cs2)c1 (stereo not given)	.	10	.	.	.	.	.	.
COc1cc(OC)c(OC)cc1CNC(=O)c1cccc(S(=O)(=O)N2CCc3ccccc3C2)c1	.	26	.	.	.	.	.	.
O=C(O)c1ccc(N/N=C/c2c(F)cccc2Cl)cc1	.	11	80*	.	-46	.	82*	76*
COC(=O)C[C@@H]1C=C[C@@H](NC(=O)c2ccccc2F)[C@@H](CO)O1	.	-17	.	.	.	.	.	.
O=C(CSc1nnc(-c2ccccc2)o1)N1CCCCC1	.	-2	21*	.	11	.	2	-19
CC1(C(=O)NCc2ccccc2)CN(S(C)(=O)=O)CC(=O)N1Cc1cccc(C(F)(F)F)c1 (stereo not given)	.	-2	.	.	.	.	.	.
N#Cc1cc2c(nc1SCC(=O)N1CCOCC1)CCCCC2	0	19	54*	4	-67*	-15	1	-5
COc1cccc(C(C(=O)NCc2ccccc2)N2CCN(C(=O)C3CCCO3)CC2)c1OC (stereo not given)	.	6	.	.	.	.	.	.
Cc1cn([C@H]2C[C@H](O)[C@@H](/C=C/C(=O)N3CCN(Cc4ccc(F)cc4)CC3)O2)c(=O)[nH]c1=O	.	-7	.	.	.	.	.	.
CCN(CC)C(=O)COc1coc(CN2CCN(c3ccccc3)CC2)cc1=O	.	-15	-3	.	0	.	.	.
CN(C)c1cccc(NC(=O)C2Cc3c(-c4ccc(Cl)cc4)ccnc3O2)c1 (stereo not given)	.	-4	.	.	.	.	.	.
O=C(NC1CCCCC1)C1c2ccccc2OCC(=O)N1Cc1ccccc1 (stereo not given)	.	1	.	.	.	.	.	.
CC(C)OP(=O)(c1ccc(N(C)C)cc1)C(O)c1ccc(N(C)C)cc1 (stereo not given)	.	-18	30*	.	-13	.	-5	-7
Cc1ccccc1Nc1nnc(SCC(=O)NCc2ccco2)s1	-5	-4	4	15	.	-2	.	.
CC(C)c1ccc(C(=O)NC2=NCCS2)cc1	34	70*	18*	46	.	-52	42*	38*
COc1cc(/C=N/O)ccc1OCc1ccc(C(=O)O)cc1	111*	71*	76*	45	-77*	93*	85*	80*
O=C(NCc1ccccc1Cl)[C@H]1CCCN1C(=O)[C@H]1CCCN1C(=O)c1ccc(Cl)cc1	.	-5	.	.	.	.	.	.
NNC(=O)CN1CCCc2ccccc21	-7	0	25*	45	-36	-54	46*	39*
CN(C)C(=O)c1cc2c(c(-c3cccc(C4=CCCCC4)c3)n1)[C@@H](CCO)N(S(=O)C(C)(C)C)C2 (stereo not given in full)	.	6	.	.	.	.	.	.
CCOC(=O)C1(C)CCCCCN1C(=O)c1ccc(OC)cc1 (stereo not given)	.	0	.	.	.	.	.	.
SMILES	STAT3 blocker	TRAIL sens C8	HSP90 refold inh	PPC-1+TRAIL kill	HSF1 inh	STAT1 inh	HSP90 confirm	FLuc counter
CC(C)(C)NC(=O)C1(C)CCC(=O)N1C1CCN(Cc2ccccc2)CC1 (stereo not given)	.	6	.	.	.	.	.	.
O=C(Nc1ccc(NS(=O)(=O)c2ccccc2)cc1)c1ccc(Cl)cc1	.	-1	0	.	1	.	.	.
O=C(O)CSc1nnc(Cn2nnc3ccccc32)n1CCc1ccccc1	10	-8	25*	3	-7	12	-8	-5
COc1ccccc1/C=C/C=N/Nc1cccc(C(=O)O)c1	.	1	57*	.	-20	.	64*	49*
CC(C)Sc1nc(SCC(=O)NCc2ccco2)c2c3c(sc2n1)COC(C)(C)C3	-15	11	21*	12	?	-27	36*	1
CC(C)CC(N)c1csc(Nc2ncccn2)n1 (stereo not given)	.	9	.	.	.	.	.	.
COc1ccc(/C(N)=N/OC(=O)c2ccco2)cc1	57*	48	41*	34	-22	53*	60*	43*
CCC(C(=O)NC(C)(C)C)n1c(C(c2ccccc2)c2ccccc2)nc2ccccc21 (stereo not given)	.	-11	.	.	.	.	.	.
COc1ccc(-n2ncc3c(NCCN4CCOCC4)ncnc32)cc1	1	0	26*	16	-3	-27	27*	19*
Cc1ccc(C(=O)NCC(c2ccc(F)cc2)N2CCOCC2)cc1S(=O)(=O)N1CCOCC1 (stereo not given)	.	1	.	.	.	.	.	.
COc1cc(C(=O)Nc2nc(C)c(Cc3ccc4c(c3)OCO4)s2)cc(OC)c1OC	-6	-22	-3	31	-9	-9	.	.
Cc1c(-c2nc(-c3ccc(C(F)(F)F)cc3)no2)n(C)oc1=O	.	-4	18*	8	17	.	74*	-10
CCn1c(C)nc2cc(N)ccc21	.	25	34*	8	-18	.	8	-2
Cc1ccc(S(=O)(=O)N2Cc3ccccc3CC2C(=O)N(C)C)cc1 (stereo not given)	.	-2	.	.	.	.	.	.
COc1ccc(C(=O)NCCn2ccc3ccccc32)c(OC)c1	-25	-17	38*	13	12	-21	16	-9
Cn1c(-c2ccc(F)cc2)cnc1SCC(=O)N1CCCCC1	34	9	18*	10	13	-42	27*	19*
O=[N+]([O-])c1ccccc1CSc1ccccn1	.	-4	1	-10	2	.	.	.
CCC(C(=O)NCc1ccccc1)n1c(CSCCOc2ccccc2)nc2ccccc21 (stereo not given)	.	16	.	.	.	.	.	.
CCCCNC1=CC(=O)C(=O)c2ccccc21	-1	32	24*	.	2	0	19*	-3
O=C1CCN(c2ccc([N+](=O)[O-])cc2F)CC1	16	-6	34*	18	6	-4	-5	-8
COc1ccc(OC)c(S(=O)(=O)Nc2ccc3c(c2)OCCO3)c1	.	-7	.	.	.	.	.	.
COc1cc(/C=N/NC(=O)c2ccc(F)cc2)ccc1OC(=O)c1ccco1	-7	3	-2	27	1	-4	.	.
COc1ccccc1Nc1nc(-c2sc(NC(=O)c3ccc([N+](=O)[O-])cc3)nc2C)cs1	16	.	72*	23	-38	6	23*	-5

Screening results from PubChem.
